Assay outcomes deposited in PubChem BioAssay by several laboratories.
AF4-AF9 inh – inhibitors of human MLL-AF4/AF9 interaction. P42568. AlphaScreen, biotin-AF4 peptide binding to FLAG-AF9. inhibition, % at 10 µM. 0.47% of 350,000 active. AID 651704;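 active = every replicate reaching a set inhibition limit, whatever the replicate mean, cut at about 25% in these data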;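 also: 0% = plate neutral control median and 100% = total signal loss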
Wnt act – Wnt/beta-catenin pathway activation; Wnt/beta-catenin reporter cell assay, activator, plate reader; 1.2% of 300,000 active; activation, % at 9.35 µM; AID 743398; in the data active = activation above about 30%, passing the limit was not always enough;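 also: 0% = neutral control wells and 100% = positive control wells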
SMARCA2 act – increases SMARCA2 function in MMTV reporter cells; MG213 cells, MMTV-luciferase reporter, dexamethasone, overnight; 1% of 370,000 active; activation, % at 9.1 µM; in the data active = activation above about 7.8%;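 also: 0% = vehicle wells and 100% = reference activator wells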
esBAF inh – inhibitors of esBAF chromatin remodeling in mouse ES cells. Bmi1-luciferase knock-in reporter, 24 h; 100% = twice the neutral-well signal. reporter increase, % at 12.5 µM. 2% of 350,000 active; in the data active = activation above about 40%;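 also: 0% = median of the plate's neutral control wells and 100% = double that signal; a rise in the Bmi1 reporter signal indicates esBAF inhibition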
MITF TRPM1 HTS – activators of MITF-driven TRPM1 promoter activity in SK-MEL-5 cells | SK-MEL-5 TRPM1-promoter luciferase, 24 h; % of positive control, neutral wells = 0 | activation, % at 12.5 µM | 0.75% of 300,000 active | AID 588334;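 active = mean activation of at least 80% with every replicate also reaching 80%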;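 also: 0% = neutral control wells and 100% = parthenolide positive control wells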
FGF22 binding – binders of recombinant human FGF22 by thermal shift; AID 651658; activity (Tm shift, normalised), % at 9.99 µM; SYPRO orange fluorescence; percent of sucrose octasulfate shift, DMSO zero; 1.5% of 340,000 active;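 active = mean Tm shift, scaled 0 neutral to 100 positive control, at about 1.3% or above, every replicate too, limit read from the data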
Target sequence (Q9HCT0 whole entry, looked up): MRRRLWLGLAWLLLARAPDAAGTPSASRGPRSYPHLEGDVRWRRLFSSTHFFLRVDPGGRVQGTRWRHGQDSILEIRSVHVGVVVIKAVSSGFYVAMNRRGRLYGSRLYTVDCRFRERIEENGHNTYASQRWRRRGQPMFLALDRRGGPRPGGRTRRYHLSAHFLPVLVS
SMARCA2 act conf – SMARCA2 activation, confirmation screen; activation, % at 9.1 µM; MG213 cells, MMTV-luciferase with dexamethasone, luminescence, overnight; MG213 cells expressing E1A, Rb sequestered; DMSO wells 0%, reference activator 100%; 30% of 3,500 active; AID 652260; shares compounds with SMARCA2 act;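 active = activation above its plate's cutoff, the mean activation of tested wells plus 3 SD, cut at about 7.9% in these data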
GAL4-VP16 Luc – GAL4-VP16 reporter activation counter-screen | shares compounds with SMARCA2 act | HEK293 GAL4-VP16 pG5luc reporter, luciferase luminescence; scaled: DMSO wells 0%, SAHA wells 100% | activation, % at 9.1 µM | 41% of 3,500 active | AID 686939;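 active = activation above the solvent-only control well mean plus 3 SD, averaged across control plates, cut at about 5.2% in these data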
* marks the source's active call; other numbers are inactive results; ? = inconclusive; nt = no result given; ! = a repeat was not active. An excerpt weighted towards active compounds, which were near 4.3% of everything screened.

SMILES | AF4-AF9 inh | Wnt act | SMARCA2 act | esBAF inh | MITF TRPM1 HTS | FGF22 binding | SMARCA2 act conf | GAL4-VP16 Luc
Cc1cc(N/N=C/c2ccccc2O)nc(-c2ccccc2O)n1 | nt | 5 | -2 | nt | -9 | nt | nt | nt
Cc1cc(N/N=C/c2cccc(Br)c2)nc2ccccc12 | nt | 16 | 12* | nt | 48 | nt | 4 | 7.8*
COc1ccc(NC(=O)N(C)C[C@@H]2Oc3c(NC(=O)Nc4ccc5c(c4)OCO5)cccc3C(=O)N([C@@H](C)CO)C[C@@H]2C)cc1 | 5 | nt | nt | 14 | nt | 0 | nt | nt
COCC(=O)Nc1ccc2c(c1)C(=O)N(C)[C@@H]1CC[C@@H](CC(=O)NCCc3ccncc3)O[C@@H]1CO2 | -1 | nt | nt | 3 | nt | 0 | nt | nt
CC(C)n1nnnc1C1c2ccccc2C(=O)N1CCc1c[nH]c2ccccc12 (stereo not drawn) | 4 | 9 | 3 | nt | nt | -1 | nt | nt
Cc1ccnc(NC(=O)CCCOc2cc(=O)n(C)c3ccccc23)c1 | -1 | -1 | 22*! | -5 | -6 | 0 | 9.1* | 0
COc1ccc(-c2nnc(SCC(=O)Nc3cccc(Cl)c3)o2)cc1 | nt | 46* | 12* | 33 | nt | nt | 1 | 7.2*
CC(=O)c1c(O)cc(C(C)C)n(-c2ccccc2)c1=O | nt | -1 | 20* | nt | -1 | nt | 3 | 0
Cc1ccc(S(=O)(=O)N2C[C@H](O)COC[C@@H]3O[C@@H](CC(=O)N[C@H]4CCN(Cc5ccccc5)C4)CC[C@H]32)cc1 | 2 | nt | nt | -2 | nt | 0 | nt | nt
COc1ccccc1NC(=O)CCN1C(=O)C2CC=CCC2C1=O (stereo not drawn) | -1 | 1 | -2 | -1 | -6 | 0 | nt | nt
Brc1ccccc1OCCCCCN1CCOCC1 | 3 | 0 | 10* | nt | 21 | 0 | 1 | 5
COc1ccccc1Oc1ccccc1[N+](=O)[O-] | 7 | 1 | 10.0* | nt | 0 | 0 | 0 | 3
Cc1nnc(SCC(=O)NNC(=O)c2ccccc2)n1-c1ccccc1 | -4 | -2 | -4 | nt | 3 | -2 | nt | nt
CCN(CC)CCCN(Cc1cc2cc3c(cc2[nH]c1=O)OCO3)C(=S)Nc1ccccc1OC | 3 | -5 | 2 | 1 | 5 | 0 | nt | nt
COc1ccc(-n2c(SCC3CNC(=O)O3)nnc2-c2ccc(Cl)cc2)cc1 (stereo not drawn) | -2 | 1 | 12* | nt | -2 | 0 | 1 | -2
O=C1CC(Sc2ccc(Cl)cc2)C(=O)N1c1ccc2c(c1)OCCO2 (stereo not drawn) | -4 | -1 | 8.4* | nt | nt | 0 | -3 | 0
CCCCNCc1nc2ccccc2c(=O)[nH]1 | 3 | -1 | 5 | nt | -7 | 0 | nt | nt
CCc1ccc2[nH]c(=O)c(CN(CCN(CC)CC)C(=O)Nc3ccccc3OC)cc2c1 | nt | nt | 9.0* | 1 | 0 | nt | -1 | 1
CC1(C)Cc2c(c(-c3ccco3)nc3sc4c(NCCCO)ncnc4c23)CO1 | -2 | 4 | 10.0* | -3 | -2 | 0 | 15* | 1
COc1ccccc1NC(=O)CCN1C(=O)c2ccccc2C1=O | -2 | -2 | 9.5* | -3 | 2 | 0 | -3 | -1
CN(C)CCNc1ncnc2c1sc1nc(N3CCCC3)c3c(c12)CC(C)(C)OC3 | 11 | 7 | 4 | -1 | nt | 0 | nt | nt
CCN(CC)CCNc1ncnc2c1sc1nc(N3CCCC3)c3c(c12)CC(C)(C)OC3 | 12 | -1 | 8.3* | nt | -44 | 42 | 4 | 0
CSc1nnc2sc3cc(C)ccc3n12 | -3 | 16 | 2 | 19 | nt | 0 | nt | nt
CC(=O)c1cccc(Nc2cc(C)nc3c(C)cc(C)cc23)c1 | nt | nt | -2 | nt | 3 | nt | nt | nt
O=C1CC(SC2=NCCS2)C(=O)N1c1ccc(Cl)cc1 (stereo not drawn) | nt | -4 | -1 | nt | 7 | nt | nt | nt
SMILES | AF4-AF9 inh | Wnt act | SMARCA2 act | esBAF inh | MITF TRPM1 HTS | FGF22 binding | SMARCA2 act conf | GAL4-VP16 Luc
O=C(CC1NC2CCCCC2NC1=O)Nc1ccc2c(c1)OCO2 (stereo not drawn) | nt | -7 | 11* | -6 | nt | nt | -1 | 0
COc1cccc(NC(=O)Nc2nnc(N3C(C)CCCC3C)s2)c1 (stereo not drawn) | 2 | 7 | 4 | 17 | 34 | 0 | nt | nt
COc1ccccc1NC(=O)C(=O)/C=C(\O)c1ccccc1 | 4 | 24 | 10* | ? | nt | 0 | -1 | 0
C[C@H](CO)N1C[C@H](C)[C@H](CN(C)C(=O)c2ccncc2)OCCCC[C@H](C)Oc2ccc(NC(=O)CCC(F)(F)F)cc2C1=O | nt | nt | nt | -3 | nt | 0 | nt | nt
CO[C@@H]1CN(C)C(=O)c2ccc(NC(C)=O)cc2OC[C@@H](C)N(Cc2ccc(F)cc2)C[C@H]1C | -1 | nt | nt | -4 | nt | 1 | nt | nt
Brc1ccccc1OCCCN1CCCC1 | 2 | 0 | -1 | 0 | 35 | 0 | nt | nt
O=C(Nc1cc(F)ccc1F)N1[C@@H]2CNC[C@H]1C2c1ccc(-c2cccnc2)cc1 (stereo partly drawn) | -3 | nt | nt | nt | nt | nt | nt | nt
O=C(NCc1ccc(F)cc1)c1c2c(nc3ccccc13)CCC2 | 2 | -1 | 9.4* | nt | 16 | 0 | 3 | 2
O=C(Nc1ccc2c(c1)[C@H]1C[C@H](CC(=O)N3CCOCC3)O[C@H](CO)[C@H]1O2)C1CCOCC1 | 0 | nt | nt | -1 | nt | 0 | nt | nt
C[C@H]1CN([C@@H](C)CO)C(=O)c2ccccc2-c2ccccc2CO[C@@H]1CN(C)S(=O)(=O)c1cn(C)cn1 | 1 | nt | nt | -2 | nt | 0 | nt | nt
CCc1ccc(NCc2nc3ccccc3c(=O)[nH]2)cc1 | nt | 35* | 8.3* | 3 | 21 | nt | 11* | 14*
CC1(C)Cc2c(C#N)c(NCCO)nc(-c3ccco3)c2CO1 | 0 | -2 | 8.6* | -10 | nt | 0 | 0 | 2
